From the supplement of paper PMC11219838
Values without a mark were called inactive.

What was measured:
Settings in all cases: 60 µM; 5 days; temperature: 20 °C
Meloidogyne hapla J2 = experiment: proportion of mobile M. hapla J2 relative to DMSO control (fraction of DMSO control); higher = more viable, less nematicidal, active = 0.7 or less
Method in brief: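 Two biological replicates were run and averaged, each on 96-well plates in which about 25 M. hapla J2 sat in distilled water per well. Compound was pinned in to give 60 µM final and 0.6% v/v DMSO, and the sealed plates were shaken at 200 rpm and 20 °C for 5 days before 2 µL 1 M NaOH was added. Mobility was scored microscopically and divided by the mean from the plate's DMSO-only wells, of which there were eight.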

[1] = test system: Caenorhabditis elegans dauer (daf-2(e1370)); experiment: proportion of mobile C. elegans dauer larvae relative to DMSO control (fraction of DMSO control); higher = more viable, less nematicidal, active = 0.63 or less; extreme values may be limits of the assay
Method in brief: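 Synchronized C. elegans larvae were kept for 48 h at 25 °C on MYOB plates seeded with E. coli OP50 to induce dauer formation, and roughly 20 dauers were transferred into each well of a 96-well plate containing liquid NGM. Compound was pinned in to a final concentration of 60 µM with 0.6% v/v DMSO, and the sealed plates were shaken at 200 rpm for 5 days at 20 °C. The fraction of mobile worms was scored under a dissection microscope against DMSO-only wells and averaged across two biological replicates.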

Ditylenchus dipsaci = experiment: proportion of mobile D. dipsaci (mixed stage) relative to DMSO control (fraction of DMSO control); higher = more viable, less nematicidal, active = 0.86 or less; extreme values may be limits of the assay
Method in brief: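 The worms, D. dipsaci raised on pea plants in Gamborg B-5 agar, were recovered through a filter funnel into water. Each well of a 96-well plate then held about 20 of them in distilled water plus pinned compound at 60 µM final (0.6% v/v DMSO), and the sealed plates were shaken at 200 rpm at 20 °C for 5 days. Following addition of 2 µL 1 M NaOH, mobile worms were counted by microscopy, and mobility was expressed against DMSO controls as the average of two biological replicates.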

Row | Compound | proportion of mobile M. hapla J2 (Meloidogyne hapla J2) | proportion of mobile C. elegans dauer larvae [1] | proportion of mobile D. dipsaci (Ditylenchus dipsaci)
1 | c1ccc(-c2noc(-c3cccs3)n2)cc1 [tioxazafen] | 0.937 | 0 (active) | 1
2 | Fc1ccc(-c2nc(-c3ccc(Br)cc3)no2)cc1 | 0.848 | 1 | 1
3 | Cc1ccccc1CSc1nnc(-c2ccccc2Cl)o1 | 0.888 | 1 | 1
4 | COc1ccc(Cl)cc1NC(=O)CSc1nnc(-c2ccco2)o1 | 0.917 | 1 | 1
5 | Cc1cccc(-c2noc(-c3cccc(Br)c3)n2)c1 | 0.87 | 1 | 1
6 | COc1ccc(-c2noc(COc3ccc(Cl)c(C)c3)n2)cc1 | 1.02 | 1 | 1
7 | CCOc1cc(-c2nc(-c3ccc(C)nc3OC)no2)cc(OCC)c1OCC | 0.628 (active) | 1 | 1
8 | C#CCOc1ccc(-c2nc(-c3ccccc3)no2)cc1 | 1.06 | 1 | 1
9 | c1cc(-c2noc(C34CC5CC(CC(C5)C3)C4)n2)ccn1 | 0.941 | 1 | 1
10 | Cc1cccc(-c2noc(COc3cc(C)ccc3C)n2)c1 | 1.04 | 1 | 1
11 | COc1ccccc1-c1nc(-c2ccc(Br)cc2)no1 | 1.04 | 1 | 1
12 | CC(C)Oc1ccc(-c2nc(-c3ccncc3)no2)cc1 | 1 | 0 (active) | 0.941
13 | Cc1cccc(-c2noc(-c3ccc(C)c(Cl)c3)n2)c1 | 1.01 | 1 | 1
14 | Fc1ccc(-c2nc(-c3ccc(Cl)cc3)no2)cc1 | 0.919 | 1 | 1
15 | COc1cccc(OCc2nc(-c3cccc(C)c3)no2)c1 | 0.866 | 1 | 1
16 | Cc1ccc(-c2nnc(SCC(=O)Nc3ccc(F)cc3)o2)cc1 | 1.04 | 1 | 1
17 | COc1ccc(-c2nnc(SCC(=O)Nc3ccccc3F)o2)cc1 | 1.04 | 1 | 1
18 | CC(C)(C)c1ccc(-c2nc(-c3ccncc3)no2)cc1 | 1.03 | 1 | 1
19 | CC(=O)Nc1cccc(-c2nnc(SCc3ccc(F)cc3)o2)c1 | 0.959 | 1 | 1

Row | Compound | proportion of mobile M. hapla J2 (Meloidogyne hapla J2) | proportion of mobile C. elegans dauer larvae [1] | proportion of mobile D. dipsaci (Ditylenchus dipsaci)
20 | Clc1ccc(OCc2nc(-c3cccnc3)no2)c(Cl)c1 | 0.998 | 1 | 1
21 | Cc1cccc(-c2nnc(SCC(=O)Nc3ccccc3F)o2)c1 | 0.753 | 1 | 1
22 | COc1ccc(-c2noc(C3CCCCC3)n2)cc1 | 0.927 | 0.779 | 1
23 | CCOc1ccccc1NC(=O)CSc1nnc(-c2ccccc2)o1 | 0.977 | 1 | 1
24 | COC(=O)CSc1nnc(-c2ccc(C(C)(C)C)cc2)o1 | 0.976 | 1 | 1
25 | Cc1ccc(-c2nnc(SCc3ccccc3Cl)o2)cc1 | 0.964 | 1 | 1
26 | FC(F)(F)c1cccc(-c2noc(-c3ccc4c(c3)OCO4)n2)c1 | 1.06 | 1 | 1
27 | Cc1ccc(-c2nc(-c3ccccc3)no2)cc1 | 1.04 | 1 | 1
28 | O=C(CSc1nnc(-c2ccco2)o1)Nc1ccc(F)cc1 | 0.939 | 1 | 1
29 | Cc1ccc(-c2noc(CSc3nc(C)cc(C)n3)n2)cc1 | 0.974 | 1 | 1
30 | N#Cc1ccccc1CSc1nnc(-c2ccncc2)o1 | 0.826 | 1 | 1
31 | Clc1ccccc1OCc1nc(-c2cccs2)no1 | 1.06 | 1 | 1
32 | Cn1cc(C(=O)CSc2nnc(-c3cccc(Cl)c3)o2)c2ccccc21 | 0.999 | 1 | 1
33 | COc1ccc(-c2noc(-c3ccc(Cl)cc3Cl)n2)cc1 | 1.04 | 1 | 1
34 | COc1ccccc1OCc1nc(-c2cccc(Br)c2)no1 | 0.499 (active) | 1 | 1
35 | O=C(CSc1nnc(-c2ccccc2Cl)o1)Nc1nccs1 | 0.992 | 1 | 1
36 | Brc1cccc(-c2noc(-c3ccc4c(c3)OCO4)n2)c1 | 1.03 | 1 | 1
37 | CCSc1nnc(-c2ccc(Cl)cc2)o1 | 0 (active) | 0 (active) | 0 (active)
